FGF22 binding – shifts melting point of recombinant human FGF22. 340,000 tested, 1.5% active. AID 651658. recombinant FGF22 thermal shift, SYPRO orange fluorescence; percent of sucrose octasulfate shift, DMSO zero. activity (Tm shift, normalised), % at 9.99 µM;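 active = mean Tm shift, scaled 0 neutral to 100 positive control, at about 1.3% or above, every replicate too, limit read from the data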
SIRT5 block – sirtuin-5 (human) deacylase inhibition; Q9NXA8; Purified SirT5, succinyl-peptide AMC, trypsin-coupled fluorescence; inhibition, % at 15 µM; 330,000 tested, 1.1% active; in the data active = inhibition above about 15%
Target sequence (Q9NXA8 whole entry, looked up): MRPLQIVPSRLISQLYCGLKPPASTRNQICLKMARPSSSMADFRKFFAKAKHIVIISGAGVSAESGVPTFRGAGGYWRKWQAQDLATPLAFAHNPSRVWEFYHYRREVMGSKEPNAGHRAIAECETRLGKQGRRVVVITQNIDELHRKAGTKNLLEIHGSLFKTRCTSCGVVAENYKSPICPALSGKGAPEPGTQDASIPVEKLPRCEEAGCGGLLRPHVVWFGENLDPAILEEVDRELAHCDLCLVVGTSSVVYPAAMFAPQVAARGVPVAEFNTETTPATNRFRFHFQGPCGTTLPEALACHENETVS
ERAP1 inh – inhibitors of human ERAP1 aminopeptidase; inhibition, % at 10.7 µM; recombinant ERAP1, Leu-AMC fluorescence, 60 min; 340,000 tested, 0.15% active; Q9NZ08;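 active = mean replicate inhibition of at least 30%, or all replicates individually reaching that 30% level; inactive = mean below 30% and not every replicate reaching it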;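 also: 0% = neutral control wells and 100% = L-leucinethiol positive control wells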
Casp6 inh – caspase-6 (human) enzyme inhibition | purified caspase-6, Z-VEID-R110 cleavage fluorescence | inhibition, % at 12.5 µM | P55212 | 350,000 tested, 0.53% active | AID 686996;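 active = mean inhibition across replicates at least about 35%, with every replicate also reaching that limit, limit read from the data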;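 also: 0% = median of neutral control wells and 100% = no fluorescence left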
The depositor's hits bear a star; · = no result shown. A selection: hits, their analogues and other compounds. The true share with any hit is near 3.1%.

SMILES	FGF22 binding	SIRT5 block	ERAP1 inh	Casp6 inh
COc1ccc(S(=O)(=O)CCC(=O)N2CCN(c3ccccc3F)CC2)cc1	44*	-4	-2	-3
CCC(=O)Nc1ccc2c(c1)C(=O)N(C)[C@H]1CC[C@@H](CC(=O)NCC3CCCCC3)O[C@@H]1CO2	0	-4	1	0
O=C(C[C@@H]1C[C@H]2c3cc(NC(=O)Nc4ccccc4F)ccc3O[C@H]2[C@H](CO)O1)NCC1CC1	0	22*	4	1
C[C@H](CO)N1C[C@H](C)[C@@H](CN(C)Cc2ccc3c(c2)OCO3)Oc2ccc(NS(=O)(=O)c3ccc(Cl)cc3)cc2CC1=O	0	18*	-2	1
C[C@H]1CCCCO[C@@H](CN(C)Cc2ccc(C(F)(F)F)cc2)[C@@H](C)CN([C@@H](C)CO)C(=O)c2cc(NC(=O)CCC(F)(F)F)ccc2O1	0	16*	-3	-1
Cn1ccnc1SCC(=O)NC1CCCC1	0	-1	31*	0
COc1ccc(N(CC(=O)Nc2ccccc2C(=O)N2CCCC2)S(=O)(=O)c2ccccc2)cc1	0	-9	3	1
NS(=O)(=O)c1ccc(NC(=O)CSc2nnc(NC3CC3)s2)cc1	0	-3	4	36*
CC(C)[C@H](C)NC(=O)N(C)C[C@H]1OCc2ccccc2-c2c(n(C)c3ccccc23)C(=O)N([C@H](C)CO)C[C@H]1C	0	2	3	-3
COCC(=O)N1CC[C@H]2[C@H](CO)Nc3ccc(C#Cc4ccc(OC)cc4)cc3[C@H]21	·	15*	0	0
Cc1noc(C)c1NC(=O)Nc1ccc2c(c1)C(=O)N([C@H](C)CO)C[C@@H](C)[C@@H](CN(C)S(=O)(=O)c1ccccc1)OCCCC[C@H](C)O2	·	0	2	1
C[C@@H]1CN([C@H](C)CO)S(=O)(=O)c2ccc(-c3ccc(F)cc3)cc2O[C@@H]1CN(C)CC1CC1	0	-2	3	-4
O=C(C[C@@H]1CC[C@H]2[C@@H](COC[C@@H](O)CN2CC2CCCC2)O1)NCc1ccc(Cl)cc1	·	-1	3	-1
C[C@@H]1CN([C@@H](C)CO)C(=O)Cc2cc(NC(=O)Nc3cccc4ccccc34)ccc2O[C@H]1CN(C)Cc1ccncc1	2.4*	2	5	-8
C[C@@H]1CN([C@@H](C)CO)C(=O)CCCn2cc(nn2)CO[C@@H]1CN(C)C(=O)NC1CCCC1	0	-3	-2	-2
CCOc1cccc(-c2cc(C(=O)N3N=C(C)CC3(O)C(F)F)c3ccccc3n2)c1 (stereo not given)	43*	0	-1	2
COc1ccc(-c2cc(-c3ccccc3)no2)cc1	0	-4	0	-3
O=C(C[C@@H]1CC[C@H]2[C@@H](COC[C@@H](O)CN2S(=O)(=O)c2cccc(F)c2)O1)Nc1ccc(-c2ccccc2)cc1	-3	8	-1	0
O=C(N/N=C\c1ccccc1OCc1ccccc1)c1ccco1	43*	-1	-4	-5
O=C(C[C@@H]1C[C@H]2c3cc(NC(=O)c4ccc5c(c4)OCO5)ccc3O[C@H]2[C@H](CO)O1)NC1CCCCC1	-1	1	-3	0
Cc1ccc(S(=O)(=O)Nc2ccc3c(c2)C(=O)N([C@H](C)CO)C[C@@H](C)[C@@H](CN(C)S(=O)(=O)c2ccc(Cl)cc2)OCCCC[C@H](C)O3)cc1	0	·	·	·
CC(C)=C1C(=O)NN(c2ccc(F)c(Cl)c2)C1=O	0	5	2	68*
C[C@H]1CN([C@@H](C)CO)S(=O)(=O)c2ccc(C3=CCCCC3)cc2O[C@@H]1CN(C)Cc1ccncc1	-1	6	1	2
CC(C)C(=O)Nc1ccc2c(c1)C(=O)N(C)[C@@H]1CC[C@@H](CC(=O)NCC3CC3)O[C@@H]1CO2	0	-5	-1	2
COc1cccc(Oc2ccc(N/C=C/C(=O)C(C)(C)C)cc2)c1	44*	0	-1	0
Nc1ccc2c(O)cc(S(=O)(=O)O)cc2c1	·	·	15	77*
COCC(=O)Nc1ccc2c(c1)[C@@H]1C[C@H](CC(=O)N3CCCCC3)O[C@@H](CO)[C@@H]1O2	0	·	·	·
O=C(NCCc1ccc2c(c1)OCCO2)c1ccccn1	0	-5	-6	-4

Screening results: PubChem, Broad Institute
